Active and inactive are the calls of the source.
Legend:
[1] = compounds binding Alexa647 anti-His antibody – biochemical, small-molecule microarray, 635 nm fluorescence, artefact control for SMM control protein annotation, primary screen (AID 1128); settings: higher = more signal;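 further: score merges feature fluorescence with signal-to-noise for each printed compound spot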
[2] = system: Human papillomavirus type 1a E7 protein (residues 1-88); assay: HPV1a E7 small-molecule binders, primary screen, biochemical, small-molecule microarray, residues 1-88, 635 nm (AID 1129); settings: small-molecule microarray binding, fluorescence 635 nm; higher = more signal
[3] = target: Focal adhesion kinase 1 (Homo sapiens) (UniProt Q05397); assay: PTK2 protein binding on printed compound slides – biochemical, small-molecule microarray, 635/667 nm fluorescence, BSA, DTT, primary screen (AID 1130); settings: 635 nm fluorescence, higher = more signal;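 further: composite of spot emission at 667 nm and signal to noise over triplicate slides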
Focal adhesion kinase 1 (Homo sapiens), sequence (Q05397 whole entry, looked up): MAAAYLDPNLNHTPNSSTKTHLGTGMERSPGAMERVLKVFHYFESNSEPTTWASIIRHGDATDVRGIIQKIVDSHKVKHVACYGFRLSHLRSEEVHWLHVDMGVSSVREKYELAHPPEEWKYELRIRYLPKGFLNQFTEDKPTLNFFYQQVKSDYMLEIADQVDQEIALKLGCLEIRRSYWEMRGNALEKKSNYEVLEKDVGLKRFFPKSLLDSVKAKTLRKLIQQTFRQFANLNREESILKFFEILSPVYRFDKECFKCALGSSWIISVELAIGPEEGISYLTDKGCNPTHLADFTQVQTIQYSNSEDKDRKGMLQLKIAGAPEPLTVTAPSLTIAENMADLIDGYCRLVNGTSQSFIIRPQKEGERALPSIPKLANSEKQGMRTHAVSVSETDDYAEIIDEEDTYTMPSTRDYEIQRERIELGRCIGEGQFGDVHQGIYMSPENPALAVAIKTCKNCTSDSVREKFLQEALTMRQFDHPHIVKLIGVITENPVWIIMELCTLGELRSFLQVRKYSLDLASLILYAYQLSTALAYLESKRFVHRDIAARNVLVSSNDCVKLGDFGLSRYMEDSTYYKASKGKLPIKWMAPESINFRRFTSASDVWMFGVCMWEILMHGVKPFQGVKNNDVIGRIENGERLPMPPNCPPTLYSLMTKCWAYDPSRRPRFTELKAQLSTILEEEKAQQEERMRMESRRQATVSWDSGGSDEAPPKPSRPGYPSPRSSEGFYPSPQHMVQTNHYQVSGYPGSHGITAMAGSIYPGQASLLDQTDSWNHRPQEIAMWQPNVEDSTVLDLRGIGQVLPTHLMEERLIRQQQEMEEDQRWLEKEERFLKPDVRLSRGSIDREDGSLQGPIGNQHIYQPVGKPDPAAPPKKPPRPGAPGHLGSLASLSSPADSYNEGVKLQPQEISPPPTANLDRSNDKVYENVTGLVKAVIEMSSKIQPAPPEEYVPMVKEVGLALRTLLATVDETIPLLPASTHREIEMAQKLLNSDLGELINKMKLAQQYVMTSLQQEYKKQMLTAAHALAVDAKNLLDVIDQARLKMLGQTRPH

[4] = system: Fibrinogen (Alexa647-labelled); assay: Alexa647-fibrinogen binding to printed small molecules – biochemical, small-molecule microarray, 635/667 nm fluorescence, artefact control for SMM control-protein annotation, profiling panel (AID 1131); settings: fibrinogen-A647 binding fluorescence, higher = more signal;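 further: z-score merges 667 nm fluorescence with per-spot signal-to-noise over triplicate slides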
[5] = target: Follistatin (Homo sapiens) (UniProt P19883); assay: FST protein binding to printed compounds – biochemical, small-molecule microarray, 635/667 nm fluorescence, primary screen (AID 1132); settings: 635 nm fluorescence, higher = more signal
Follistatin (Homo sapiens), sequence (P19883 whole entry, looked up): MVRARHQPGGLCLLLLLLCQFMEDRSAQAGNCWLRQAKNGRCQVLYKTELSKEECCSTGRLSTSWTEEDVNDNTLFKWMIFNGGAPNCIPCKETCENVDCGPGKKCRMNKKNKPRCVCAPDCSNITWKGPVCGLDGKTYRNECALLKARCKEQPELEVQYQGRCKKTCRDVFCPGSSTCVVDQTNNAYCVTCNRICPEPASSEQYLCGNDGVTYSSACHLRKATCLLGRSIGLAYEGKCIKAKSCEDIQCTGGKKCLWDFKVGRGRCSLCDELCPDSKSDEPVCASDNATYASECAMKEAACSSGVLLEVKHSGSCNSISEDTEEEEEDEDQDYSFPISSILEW

[6] = target: Fibroblast growth factor 2 (Homo sapiens) (UniProt P09038); assay: basic fibroblast growth factor binding to printed compounds – biochemical, small-molecule microarray, 635/667 nm fluorescence, primary screen (AID 1133); settings: FGF2, fluorescence 635/667, higher = more signal
Fibroblast growth factor 2 (Homo sapiens), sequence (P09038 whole entry, looked up): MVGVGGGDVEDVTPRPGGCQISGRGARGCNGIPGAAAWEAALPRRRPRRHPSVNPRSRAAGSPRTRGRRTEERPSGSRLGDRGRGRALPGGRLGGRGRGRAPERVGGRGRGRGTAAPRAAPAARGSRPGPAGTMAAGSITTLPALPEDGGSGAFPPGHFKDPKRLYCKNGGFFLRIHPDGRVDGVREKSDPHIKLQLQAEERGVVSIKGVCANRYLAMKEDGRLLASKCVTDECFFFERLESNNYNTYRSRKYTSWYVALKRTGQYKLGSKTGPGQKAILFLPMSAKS

[7] = JC-1 mitochondrial potential readout, lung cancer cells – cell-based, A549, JC-1 fluorescence, basal, 24 h, 100 nL, profiling panel (AID 1138); settings: higher = more signal;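 further: A549 lung adenocarcinoma cells under basal conditions with no added stimulus; test concentration not given here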
Lefty1 = Lefty1 protein binding to printed compounds – biochemical, small-molecule microarray, 635/667 nm fluorescence, primary screen (AID 1139); settings: fluorescence 635/667, higher = more signal
[8] = system: wheat germ agglutinin (Triticum aestivum), Alexa647-labelled; assay: Alexa647-WGA lectin binding to printed small molecules – biochemical, small-molecule microarray, 635/667 nm fluorescence, artefact control for SMM control-protein annotation, profiling panel (AID 1140); settings: WGA-A647 binding, 635 nm fluorescence, higher = more signal;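 further: score merges 667 nm feature emission with signal to noise over triplicate slides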
[9] = target: Luciferin 4-monooxygenase (Photinus pyralis) (UniProt P08659); assay: inhibition of purified Photinus pyralis luciferase – biochemical, luminescence, purified enzyme, 2006 set, primary screen (AID 1141); settings: purified firefly luciferase, SteadyGlo luminescence, 30 min; higher = more signal, called active from +8 up or from −8 down;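 further: cell-free assay with purified firefly luciferase at 100 ng per well in PBS; test concentration not given here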
Luciferin 4-monooxygenase (Photinus pyralis), sequence (P08659 whole entry, looked up): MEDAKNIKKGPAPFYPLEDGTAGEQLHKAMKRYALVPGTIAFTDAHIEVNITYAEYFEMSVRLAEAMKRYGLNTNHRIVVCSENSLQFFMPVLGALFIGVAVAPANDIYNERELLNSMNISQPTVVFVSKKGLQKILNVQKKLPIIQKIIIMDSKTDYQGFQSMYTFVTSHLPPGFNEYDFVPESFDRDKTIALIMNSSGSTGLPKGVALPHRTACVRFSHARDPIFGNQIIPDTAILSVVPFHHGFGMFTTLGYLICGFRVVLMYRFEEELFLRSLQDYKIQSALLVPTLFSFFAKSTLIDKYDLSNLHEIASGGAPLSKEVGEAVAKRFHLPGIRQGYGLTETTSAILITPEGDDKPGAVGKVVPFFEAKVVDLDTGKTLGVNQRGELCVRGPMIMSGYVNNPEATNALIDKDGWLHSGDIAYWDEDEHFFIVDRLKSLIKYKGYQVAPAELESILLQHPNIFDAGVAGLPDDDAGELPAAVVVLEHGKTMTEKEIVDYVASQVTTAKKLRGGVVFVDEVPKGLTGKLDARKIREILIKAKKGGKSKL

Row | SMILES | composite z-score [1] | composite z-score [2] | composite z-score [3] | composite z-score [4] | composite z-score [5] | composite z-score [6] | z-score [7] | composite z-score (Lefty1) | composite z-score [8] | z-score [9]
1 | CC1CC/C=C\[C@H]2OC34C=CCN(C(C)C)C(=O)[C@H]3N(CCCO)C(=O)[C@@H]4C2C(=O)O1 (stereo not given in full) | 1.41 | -0.883 | -0.716 | -1.5 | -1.07 | -1.24 | 0.439 | -0.837 | -1.09 | -0.623 (inactive)
2 | CC(C)c1ccc(NN2C(C(O)c3ccc4c(c3)OCO4)C=CC3C(=O)N(c4ccccc4)C(=O)C32)cc1 (stereo not given) | 1.57 | 1.19 | 0.477 | 1.04 | 1.02 | -0.146 | -0.726 | 0.545 | 0.881 | -1.72 (inactive)
3 | CC(CCN1CCc2nc(-c3ccccc3)c(-c3ccccc3)cc2C1)=NOC[C@@H](C)[C@H](OCc1ccccc1)C(C)C | 1.45 | -1.69 | 0.123 | -0.242 | -1.45 | -1.14 | 0.436 | -0.677 | -0.469 | -1.09 (inactive)
4 | COC(=O)CC=C[C@H](C)[C@@H](OCc1ccccc1Br)C(C)C | 0.219 | -0.161 | 0.0767 | -0.263 | 0.292 | -0.0207 | 1.32 | 0.646 | 0.0141 | -0.401 (inactive)
5 | CCCNC(=O)OC[C@H]1O[C@H](CCON=CC[C@@H]2C=C[C@H](OC(C)=O)[C@@H](COC(C)=O)O2)C=C[C@@H]1Oc1ccc(OC)cc1 | 0.731 | 0.535 | 0.474 | 0.733 | 0.461 | 0.693 | -1.16 | 0.561 | 0.462 | 0.985 (inactive)
6 | COCCCNC(=O)[C@@]1(Sc2ccc(C)cc2)CC(=O)N(Cc2ccccc2)[C@@H]1c1ccc(CO)cc1I | 0.101 | 0.264 | -0.303 | -0.154 | -0.191 | -0.376 | 1.63 | -1.13 | -0.308 | -0.848 (inactive)
7 | C[C@@H]1C=CCC(=O)OC[C@H](C)C(=O)N2CCC[C@H]2C(=O)OC1 | 2.67 | 0.589 | -0.344 | -0.592 | 1.31 | 1.74 | -0.741 | 1.59 | -0.273 | 1.1 (inactive)
8 | CC(C)C[C@@H]1NC(=O)[C@H]2C[C@@H](C(=O)O)[C@@H](c3ccc(O)cc3)N2C1=O | 3.44 | -0.526 | -0.199 | -0.0448 | 1.34 | 0.85 | -0.986 | 0.874 | 0.242 | -1.2 (inactive)
9 | CC(C)(C)N1C(=O)[C@H]2[C@H]3[C@H](O)[C@H](O)CC(=NO[C@@H]4O[C@H](CO)[C@@H](O)[C@H](O)[C@H]4O)[C@@H]3CC[C@H]2C1=O | 1.14 | 1.08 | 1.04 | 0.747 | 1.09 | 0.762 | -0.0208 | 1.13 | 0.398 | 0.0997 (inactive)
10 | CCCC=C(CCC)[C@@H](NC(=O)c1ccc(-c2ccccc2)cc1)c1ccc(C(=O)OC)cc1 | 0.377 | 1.19 | 0.296 | 0.967 | 0.142 | -0.558 | -0.457 | -0.182 | 1.2 | 1.93 (inactive)
11 | Cc1ccc(C2CC=C(C(=O)O)CN2S(=O)(=O)c2ccc(C)cc2)cc1 (stereo not given) | 1.26 | 1.17 | 0.286 | 0.566 | 0.158 | 0.0208 | -1.23 | 0.0504 | 0.718 | 1.64 (inactive)
12 | C[N+](C)(C)CCCCCCNC(=O)[C@@H]1C[C@@H]2C(=O)N3CCC[C@H]3C(=O)N2[C@@H]1c1cccc(OCCO)c1 | 1.06 | 0.049 | 0.622 | -1.47 | 1.27 | 0.941 | -0.518 | 0.915 | -0.122 | 0.688 (inactive)
13 | Cc1cc2c(nc1C)CCCN2CC(C)ON=C1[C@H]2CCn3c(=O)n(-c4ccccc4)c(=O)n3[C@H]2[C@H](O)[C@@H]2O[C@H]12 (stereo not given in full) | -0.674 | 0.304 | 0.515 | 0.342 | 0.687 | 0.56 | -0.562 | 0.703 | 0.075 | 0.424 (inactive)
14 | CCCNC(=O)[C@@H]1c2ccccc2C(=O)N(Cc2ccccc2Cl)[C@H]1c1ccc(CO)cc1 | 2.58 | 1.19 | 0.497 | 0.691 | 1.36 | 1.3 | 3.16 | 1.1 | 1.09 | -1.54 (inactive)
15 | C=CCN1C(=O)[C@]2(O[C@H](CCn3cc(CCO)nn3)[C@@H]([Si](C)(C)c3ccc(OC)cc3)[C@@H]2C)c2cc(N3CCOC3=O)ccc21 | 0.766 | 1.2 | 0.469 | 0.338 | -0.293 | -0.0054 | 0.982 | 0.0269 | 0.574 | -1.8 (inactive)
16 | COc1ccc([Si](C)(C)[C@@H]2[C@@H](CCO)O[C@]3(C(=O)N(Cc4ccc(NC(C)=O)cc4)c4ccccc43)[C@H]2C)cc1 | 1.92 | 1.22 | 0.11 | 0.963 | 1.07 | 0.228 | -0.898 | 0.727 | 0.771 | 0.377 (inactive)
17 | CCCCCN1CC=CC23O[C@@H]4C=CCOC(=O)[C@@H]4[C@H]2C(=O)N(CCCCCCO)[C@@H]3C1=O (stereo not given in full) | 0.309 | -0.381 | -0.236 | -1.04 | -2.23 | -1.49 | 0.421 | -1.05 | -0.416 | 0.294 (inactive)
18 | COC(=O)[C@]1(CO)N=C(c2ccc(OCCCO)cc2)O[C@@H]1c1ccccc1N=[N+]=[N-] | 1.3 | 0.541 | -0.277 | 0.633 | 1.43 | 1.6 | 0.299 | 0.83 | -0.119 | -1.64 (inactive)
19 | CCN1C(=O)[C@H]2[C@H]3[C@H](O)[C@H](O)CC(=NOC(C)CN4CCCCc5nc(C)c(C)cc54)[C@@H]3CC[C@H]2C1=O (stereo not given in full) | 2.1 | 0.0084 | 0.167 | -0.323 | 0.861 | 0.541 | 0.0743 | 0.672 | 0.0283 | 0.161 (inactive)
20 | CC(=O)OC[C@H]1O[C@@H](ON=C(C)CCN2CCc3nc(-c4ccccc4)c(-c4ccccc4)cc3C2)[C@H](OC(C)=O)[C@@H](OC(C)=O)[C@@H]1OC(C)=O | -0.116 | 1.11 | 0.276 | 0.867 | 0.992 | 1.19 | 1.13 | 0.699 | 0.491 | 0.93 (inactive)
21 | COCC1=C2[C@@H](CCc3ccccc3)OB(O)C[C@@H]2n2c(=O)n(-c3ccccc3)c(=O)n2C1 | 0.241 | -0.028 | -0.0493 | -0.434 | 0.133 | 0.506 | 0.581 | 0.336 | -0.228 | -1.19 (inactive)
22 | C[C@H](c1ccccc1)N1C(=O)[C@H]2[C@@H]3C(=CC[C@H]2C1=O)C(=O)[C@H]1O[C@H]1[C@H]3O | 1.36 | 0.336 | 0.204 | 0.367 | 0.642 | 0.565 | -0.732 | 0.708 | -0.0651 | -1.47 (inactive)
23 | Cc1ccc(S[C@]2(C(=O)O)CC(=O)N(Cc3ccccc3)[C@@H]2c2ccc(CO)cc2I)cc1 | 2.86 | 0.242 | 0.284 | 0.186 | 0.023 | -0.697 | 0.305 | -0.69 | 0.189 | -0.57 (inactive)
24 | C=CCOC(=O)[C@H]1[C@@H]2C(=O)O[C@@H](c3ccccc3)[C@@H](c3ccccc3)N2[C@@H](c2ccc(OCCOC(=O)[C@H]3C[C@H]4C(=O)N5CCC[C@H]5C(=O)N4[C@H]3c3cccc(OCCO)c3)cc2)[C@]12C(=O)Nc1ccc(I)cc12 | 3.59 | 1.25 | -0.259 | 0.97 | 1.46 | 1.68 | 0.445 | 1.37 | 1.5 | 0.108 (inactive)
25 | CN(C)CCCNC(=O)[C@@H]1c2ccccc2C(=O)N(Cc2ccccc2)[C@H]1c1ccc(CO)cc1 | 0.514 | -0.958 | -0.193 | -0.355 | -0.242 | -0.158 | 1.85 | -0.201 | -0.0107 | -0.784 (inactive)
26 | COC(=O)[C@@H]1CC[C@H](C)[C@@H](c2ccc(C)cc2)N1C(=O)c1ccc(C=NOC[C@@H](O)COCc2ccco2)cc1 | 0.373 | -1.79 | -0.574 | -1.68 | -0.526 | -1.18 | -0.245 | -1.09 | -0.893 | 0.193 (inactive)
27 | COC(=O)CC1OC1[C@H](C)[C@@H](OC)C(C)C (stereo not given in full) | -0.0177 | 0.212 | -0.405 | 0.745 | 0.623 | 0.443 | 3.01 | 0.786 | 0.733 | -1.73 (inactive)

From PubChem BioAssay
